Records with an inconclusive call do not appear. The source made the active and inactive calls. Rule for the calls: active = hit-call score of the fitted dose curve at least 0.9, where 1 is the maximum; inconclusive = response in the unintended direction; inactive = score below 0.9.

In PubChem BioAssay (EPA / NIEHS) one finds outcome data, which are given here for 35 molecules.

This test deals with human RAR-related Orphan Receptor gamma (RORg), RORC (gene 6097) (UniProt P51449). Briefly: ATG_RORg_TRANS: Attagene TRANS-FACTORIAL HepG2 Assay for human RAR-related Orphan Receptor gamma (RORg) (AID 2283011). The method, then: ATG_TRANS is a cell-based, multiplexed-readout assay that uses HepG2, a human liver cell line, with measurements taken at 24 hours after chemical dosing in a 24-well plate.ATG_RORg_TRANS is one of 30 assay component(s) measured or calculated from the ATG_TRANS assay. It is designed to make measurements of mRNA induction, a form of inducible reporter, as detected with fluorescence intensity signals by Reverse transcription polymerase chain reaction (RT-PCR) and Capillary electrophoresis technology.Data from the assay component ATG_RORg_TRANS was analyzed into 1 assay endpoint. This assay endpoint, ATG_RORg_TRANS, was analyzed in the positive analysis fitting direction relative to DMSO as the negative control and baseline of activity. Using a type of inducible reporter, measures of mRNA for gain-of-signal activity can be used to understand the reporter gene at the transcription factor-level as they relate to the gene RORC. Furthermore, this assay endpoint can be referred to as a primary readout, because this assay has produced multiple assay endpoints where this one serves a reporter gene function. To generalize the intended target to other relatable targets, this assay endpoint is annotated to the nuclear receptor intended target family, where the subfamily is orphan.
human RAR-related Orphan Receptor gamma (RORg), RORC (gene 6097), sequence (P51449 whole entry, looked up): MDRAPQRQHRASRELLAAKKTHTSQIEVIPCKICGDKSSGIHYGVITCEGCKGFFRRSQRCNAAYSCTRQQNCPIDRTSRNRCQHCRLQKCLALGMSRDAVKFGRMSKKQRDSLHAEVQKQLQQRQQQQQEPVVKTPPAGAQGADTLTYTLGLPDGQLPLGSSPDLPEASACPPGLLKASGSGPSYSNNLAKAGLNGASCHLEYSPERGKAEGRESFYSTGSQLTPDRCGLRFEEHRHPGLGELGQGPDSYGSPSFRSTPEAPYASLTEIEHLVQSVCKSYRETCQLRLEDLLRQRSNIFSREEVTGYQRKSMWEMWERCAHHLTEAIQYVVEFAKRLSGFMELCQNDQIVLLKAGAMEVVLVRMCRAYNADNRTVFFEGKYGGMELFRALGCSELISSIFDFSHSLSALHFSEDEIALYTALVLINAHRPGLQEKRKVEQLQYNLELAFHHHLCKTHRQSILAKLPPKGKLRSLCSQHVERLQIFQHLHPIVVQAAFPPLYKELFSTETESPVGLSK
Human liver HepG2 cells are transiently transfected with multiple reporter transcription units (MRTUs) in 6-well plates using FuGene 6 reagent (Roche; 3 ml FuGene/1 mg DNA). The MRTU constructs are regulated by a cis-regulating element (promoter). […] A major difference between the CIS and TRANS system is that in CIS activities of endogenous TFs are measured, whereas the TRANS assay evaluates changes in activities of exogenous, chimeric NR-Gal4 proteins. […] At the end of 24 hour incubation, total RNA was isolated using TriZol reagent (Invitrogen). The isolated RNA is then reverse-transcribed using oligo(dT) primer and Mo-MLV reverse transcriptase (Invitrogen) with DNAse I (Ambion) treatment for 30 min. The one-tenth of the produced cDNA was amplified by PCR using Taq DNA polymerase (Invitrogen) and two reporter sequence-specific primers. The PCR products were fluorescently labeled by primer extension with 6-arboxyfluorescein (6-FAM) 5'-labeled reporter sequence-specific primer (2 min at 95 C, 20 s at 68 C and 10 min at 72 C) and these products were digested with 5U of HpaI (New England Biolabs) for 2h at 37 C. The fragments were purified using Qiaquick PCR columns (Qiagen), analyzed on an ABI 3130xL genetic analyzer (Applied Biosystems) with peak positions identified by using a set of X-rhodamine (ROX)-labeled MapMarker1000 molecular weight standards (BioVentures). The raw capillary electrophoresis data was processed using Attagraph software (Attagene).
As for `O=C(O)c1ccccc1C(c1ccc(O)cc1)c1ccc(O)cc1`, the molecule was called inactive.

In the case of `CC[C@H](C)[C@@H](C(=O)O)n1sc2ccccc2c1=O`, the call was inactive.

Consider `CCCCC[C@H](O)CC(=O)CCc1ccc(O)c(OC)c1`, for which the molecule was called inactive.

Take `CCCCCCCCOC(=O)CCCCCCCCC(=O)OCCCCCCCC`: the call was inactive.

As for `c1ccc2cc3c(ccc4ccccc43)cc2c1`, the result was inactive. Then `Oc1cccc(O)c1`, with “inactive”; and `CC(=O)CC(C)(C)O`, with “inactive”. On to `O=C(OCCOCCOC(=O)c1ccccc1)c1ccccc1`, for which the molecule was classed as inactive.

With `CCc1ccc(CCOc2ccc(CC3SC(=O)NC3=O)cc2)nc1` (stereo not given), the molecule was classed as inactive. Then `CN(C)C=O`, with “inactive”; and `CCCCCCCCCCCCCC[N+](C)(C)C`, with “inactive”. As for `COc1ccc([N+](=O)[O-])cc1N`, the molecule was classed as inactive. As for `COc1cc(CCC(=O)CC(=O)CCc2ccc(O)c(OC)c2)ccc1O`, the molecule was classed as inactive. The value for `O=c1c(-c2ccc(O)cc2)coc2cc(O)ccc12` was “inactive”. Turning to `O=C1OC2(c3ccccc31)c1cc(Br)c(O)c(Br)c1Oc1c2cc(Br)c(O)c1Br`, the outcome was inactive. On to `C[C@@H]1C[C@H]2[C@@H]3CCC4=CC(=O)C=C[C@]4(C)[C@@]3(F)[C@@H](O)C[C@]2(C)[C@@]1(O)C(=O)COP(=O)(O)O`, for which the molecule was classed as inactive. The value for `CN1CCC[C@H]1c1cccnc1` was “inactive”; that for `CCCCCCCCCCCCc1ccccc1S(=O)(=O)O` was “inactive”.

`CCOC(=O)CC(O)(CC(=O)OCC)C(=O)OCC`: the molecule was called inactive. As for `OCCC(F)(F)C(F)(F)C(F)(F)C(F)(F)C(F)(F)C(F)(F)C(F)(F)C(F)(F)F`, the result was inactive. Then `CC(C)(C)c1cc(C(C)(C)C)c(O)c(C(C)(C)C)c1`, with “inactive”; and `C=C(C)C(=O)OCCC(F)(F)C(F)(F)C(F)(F)C(F)(F)C(F)(F)C(F)(F)F`, with “inactive”.

For the molecule `Cc1ccc(S(=O)(=O)O)c(C)c1`, the result was inactive. The value for `CC(C)(C)c1ccc(O)c(C(C)(C)C)c1` was “inactive”; that for `CCCCC(CC)COC(=O)CCCCC(=O)OCc1ccccc1` (stereo not given) was “inactive”; that for `N#C[C@@H]1CC(F)(F)CN1C(=O)CNC1CC2CCC(C1)N2c1ncccn1` (stereo not given in full) was “inactive”. On to `OCCC(F)(F)C(F)(F)C(F)(F)C(F)(F)C(F)(F)C(F)(F)F`, for which the molecule was classed as inactive.

As to `Cc1cc(C)c(O)c(C)c1`, the result was inactive. As to `O=C(O)Cc1cc(I)c(Oc2cc(I)c(O)c(I)c2)c(I)c1`, the molecule was called inactive. The value for `CC(O)CO` (stereo not given) was “inactive”. Then `Cc1oc(-c2ccccc2)nc1CCOc1ccc(C[C@H](Nc2ccccc2C(=O)c2ccccc2)C(=O)O)cc1`, with “inactive”.

Turning to `FC(F)(I)C(F)(F)C(F)(F)C(F)(F)C(F)(F)C(F)(F)I`, the result was inactive.

As to `OC1CCCCC1`, the outcome was inactive. Then `NC(=O)N1C(=O)C(C(=O)c2cc(Cl)cs2)c2cc(F)c(Cl)cc21` (stereo not given), with “inactive”; and `CCCOc1sc(C(=O)N2CCC(c3cc(CN)ccc3F)CC2)c(C)c1Br`, with “inactive”.
